# PubChem BioAssay (EPA / NIEHS)
# Inconclusive results are not listed. Active and inactive are the calls of the source. How the source made its calls, unless noted: active means hit-call score of the fitted dose curve at least 0.9, where 1 is the maximum; inactive means score below 0.9.
# Columns and labels:
# [1] = ACEA_ER_80hr: ACEA Biosciences xCELLigence Real-Time Cell Analysis on Estrogen Receptor Agonism for Proliferation (AID 2282667; active means hit-call score of the fitted dose curve at least 0.9, where 1 is the maximum); details: T47D proliferation, impedance (xCELLigence), 80 h
# In short: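 Real-time electrical impedance tracked growth of the human breast line T47D, with the 80 h post-dosing value used. Dosing spanned eight 1:4 steps down from a 100 uM final top concentration, run in duplicate.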
# [2] = ATG_CRE_CIS: Attagene CIS-FACTORIAL HepG2 Assay for human cAMP Responsive Element (CRE) binding protein 3 (AID 2282926); details: HepG2 CRE cis-reporter, Attagene multiplexed mRNA; actives raise or lower the signal
# In short: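 Human liver HepG2, transient MRTU transfection, 24 h compound exposure. Total RNA → oligo(dT) RT → PCR → 6-FAM primer extension → HpaI cut → CE. Activity called both directions vs DMSO.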
# [3] = molecular target: CCAAT/enhancer-binding protein beta (Homo sapiens) (UniProt P17676); assay: ATG_C_EBP_CIS: Attagene CIS-FACTORIAL HepG2 Assay for human CCAAT/Enhancer Binding Protein (C/EBP) beta (AID 2282927); details: HepG2 Attagene cis-factorial transcription factor reporter; actives raise or lower the signal
# Chain of CCAAT/enhancer-binding protein beta (Homo sapiens) (P17676 whole entry, looked up): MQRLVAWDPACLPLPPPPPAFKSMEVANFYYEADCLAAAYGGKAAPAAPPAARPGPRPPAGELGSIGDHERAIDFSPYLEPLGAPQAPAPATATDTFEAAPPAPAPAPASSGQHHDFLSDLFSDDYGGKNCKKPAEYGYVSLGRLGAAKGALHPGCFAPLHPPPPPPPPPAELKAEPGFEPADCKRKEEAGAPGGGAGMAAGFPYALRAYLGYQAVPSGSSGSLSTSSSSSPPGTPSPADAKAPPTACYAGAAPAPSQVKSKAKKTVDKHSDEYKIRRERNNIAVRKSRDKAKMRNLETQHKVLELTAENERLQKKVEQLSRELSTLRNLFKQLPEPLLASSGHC
# In short: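 RT-PCR/capillary electrophoresis fluorescence of reporter mRNA, 24 h post-dose, in HepG2 cells carrying transfected cis-promoter reporter units. Bidirectional curve fitting against DMSO baseline captures gain or loss of signal.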
# [4] = ATG_DR4_LXR_CIS: Attagene CIS-FACTORIAL HepG2 Assay for human Liver X Receptor (LXR), DR4 submotif (AID 2282929); details: HepG2 Attagene DR4 cis-reporter, mRNA transcription; actives raise or lower the signal
# In short: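 DR4 cis-reporter in HepG2, 24 h exposure. Detection: RT-PCR, 6-FAM labelling, CE fragment analysis. Endpoint fitted bidirectionally, DMSO = baseline.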
# [5] = molecular target: Aryl hydrocarbon receptor (Homo sapiens) (UniProt P35869); assay: ATG_Ahr_CIS: Attagene CIS-FACTORIAL HepG2 Assay for human Aryl Hydrocarbon Receptor (Ahr) (AID 2282930); details: HepG2 AhR cis-factorial reporter transcription; actives raise or lower the signal
# Chain of Aryl hydrocarbon receptor (Homo sapiens) (P35869 whole entry, looked up): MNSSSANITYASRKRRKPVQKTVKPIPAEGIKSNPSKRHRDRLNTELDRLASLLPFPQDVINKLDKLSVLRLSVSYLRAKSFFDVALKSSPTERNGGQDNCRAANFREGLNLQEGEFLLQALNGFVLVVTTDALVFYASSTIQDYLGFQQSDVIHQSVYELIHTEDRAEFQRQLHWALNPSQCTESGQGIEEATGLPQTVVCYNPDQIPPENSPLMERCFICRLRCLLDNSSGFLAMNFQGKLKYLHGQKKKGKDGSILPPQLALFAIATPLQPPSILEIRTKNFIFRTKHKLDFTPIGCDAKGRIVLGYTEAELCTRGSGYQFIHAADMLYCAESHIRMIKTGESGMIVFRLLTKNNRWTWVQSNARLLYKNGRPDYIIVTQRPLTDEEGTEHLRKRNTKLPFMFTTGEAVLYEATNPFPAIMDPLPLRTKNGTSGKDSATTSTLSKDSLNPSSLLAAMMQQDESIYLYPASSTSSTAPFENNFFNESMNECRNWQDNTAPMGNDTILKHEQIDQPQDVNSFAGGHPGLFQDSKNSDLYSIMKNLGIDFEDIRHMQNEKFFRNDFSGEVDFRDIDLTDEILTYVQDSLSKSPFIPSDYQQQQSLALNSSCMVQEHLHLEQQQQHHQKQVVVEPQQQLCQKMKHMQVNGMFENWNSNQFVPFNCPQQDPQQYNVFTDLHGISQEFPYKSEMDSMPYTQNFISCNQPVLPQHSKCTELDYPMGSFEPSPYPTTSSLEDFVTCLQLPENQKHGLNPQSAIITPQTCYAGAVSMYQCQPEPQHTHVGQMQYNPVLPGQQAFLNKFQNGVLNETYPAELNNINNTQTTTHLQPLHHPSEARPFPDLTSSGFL
# In short: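 HepG2 cells transiently transfected with cis-element-driven multiplexed reporter transcription units; endogenous transcription factor activity measured as reporter mRNA 24 h after dosing. RT-PCR, 6-FAM labelling, HpaI digestion, capillary electrophoresis; bidirectional fitting versus DMSO baseline.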
# [6] = ATG_AP_1_CIS: Attagene CIS-FACTORIAL HepG2 Assay for human Activator Protein 1 (AP-1) (AID 2282931); details: HepG2 Attagene cis-factorial AP-1 reporter mRNA; actives raise or lower the signal
# In short: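 Cis-regulated reporter units transiently expressed in HepG2 report endogenous transcription-factor activity. Signal: reporter mRNA at 24 h, via RT-PCR and fluorescent capillary electrophoresis. Endpoint derived by bidirectional fitting, DMSO as negative control.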
# [7] = ATG_AP_2_CIS: Attagene CIS-FACTORIAL HepG2 Assay for human Activator Protein 2 (AP-2) (AID 2282932); details: HepG2 AP-2 cis-reporter, Attagene transcription factor profiling; actives raise or lower the signal
# In short: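 Bidirectional curve fitting against DMSO was applied to reporter mRNA signals from HepG2 cells 24 h after dosing. Cis-promoter reporter units, transiently transfected, were read by RT-PCR plus capillary electrophoresis.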
# [8] = ATG_BRE_CIS: Attagene CIS-FACTORIAL HepG2 Assay for human Bone Morphogenetic Protein (BMP) Response Element (BRE) (AID 2282933); details: HepG2 BMP response element reporter, Attagene transcription factor profiling; actives raise or lower the signal
# In short: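 Fluorescence-labelled reporter cDNA fragments, separated by capillary electrophoresis, gave the signal for this component of a 52-readout multiplex. HepG2 cells were transfected, exposed to chemicals for 24 h, and compared with DMSO using bidirectional fitting.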
# [9] = molecular target: Retinoic acid receptor alpha (Homo sapiens) (UniProt P10276); assay: ATG_DR5_RAR_CIS: Attagene CIS-FACTORIAL HepG2 Assay for human Retinoic Acid Receptor Alpha (RARE), DR5 submotif (AID 2282934); details: HepG2 Attagene cis-factorial RARE DR5 reporter, mRNA; actives raise or lower the signal;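 on AC50: reporter responds to endogenous RAR alpha beta and gamma in HepG2 not RARA alone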
# Chain of Retinoic acid receptor alpha (Homo sapiens) (P10276 whole entry, looked up): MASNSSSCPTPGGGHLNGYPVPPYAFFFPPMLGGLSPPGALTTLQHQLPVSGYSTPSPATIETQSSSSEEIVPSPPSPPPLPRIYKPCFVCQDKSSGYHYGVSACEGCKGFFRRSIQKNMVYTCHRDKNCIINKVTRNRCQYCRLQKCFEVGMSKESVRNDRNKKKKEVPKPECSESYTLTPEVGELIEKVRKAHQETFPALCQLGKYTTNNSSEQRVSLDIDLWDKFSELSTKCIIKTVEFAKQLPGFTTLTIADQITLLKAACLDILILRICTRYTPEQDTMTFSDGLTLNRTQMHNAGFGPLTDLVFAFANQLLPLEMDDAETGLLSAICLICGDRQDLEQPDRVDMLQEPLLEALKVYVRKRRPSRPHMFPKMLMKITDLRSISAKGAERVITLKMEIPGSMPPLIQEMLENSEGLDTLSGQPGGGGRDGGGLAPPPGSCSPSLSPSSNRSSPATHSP
# In short: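 HepG2 cells transiently transfected with multiplexed reporter units under cis (DR5 RARE) promoters, so endogenous transcription factor activity is measured. After 24 h compound exposure, reporter mRNA is quantified by RT-PCR with fluorescent labelling and capillary electrophoresis; bidirectional fitting versus DMSO.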
# [10] = molecular target: Transcription factor E2F1 (Homo sapiens) (UniProt Q01094); assay: ATG_E2F_CIS: Attagene CIS-FACTORIAL HepG2 Assay for human E2F Transcription Factor 1 (AID 2282935); details: HepG2 Attagene cis-reporter, E2F reporter RNA transcripts; actives raise or lower the signal
# Chain of Transcription factor E2F1 (Homo sapiens) (Q01094 whole entry, looked up): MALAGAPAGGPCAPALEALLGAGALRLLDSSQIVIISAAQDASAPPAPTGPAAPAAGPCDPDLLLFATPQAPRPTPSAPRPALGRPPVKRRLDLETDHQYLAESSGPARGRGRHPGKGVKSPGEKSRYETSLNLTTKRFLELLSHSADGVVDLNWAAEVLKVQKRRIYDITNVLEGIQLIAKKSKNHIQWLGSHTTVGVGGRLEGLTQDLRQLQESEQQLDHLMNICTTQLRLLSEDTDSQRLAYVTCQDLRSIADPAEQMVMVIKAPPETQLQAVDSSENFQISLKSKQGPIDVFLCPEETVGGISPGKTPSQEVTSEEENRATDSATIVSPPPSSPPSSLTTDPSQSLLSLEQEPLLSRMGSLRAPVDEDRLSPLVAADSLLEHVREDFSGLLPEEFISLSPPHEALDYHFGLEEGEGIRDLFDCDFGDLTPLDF
# In short: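 Multiplexed cis-reporter assay: HepG2, transient transfection, 24 h dosing, mRNA quantitation by labeled RT-PCR and CE.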
# [11] = ATG_E_Box_CIS: Attagene CIS-FACTORIAL HepG2 Assay for human Enhancer Box (E-box) (AID 2282936); details: HepG2 E-box cis-reporter transcription, actives raise or lower the signal
# In short: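 Multiplexed CIS reporter system in transiently transfected HepG2 cells measures native transcription factor activity. Reporter RNA after 24 h exposure is profiled by RT-PCR-capillary electrophoresis.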
# [12] = ATG_M_61_CIS: Attagene CIS-FACTORIAL HepG2 Assay for M61 Transcription Factor (Internal Marker) (AID 2282937); details: HepG2 Attagene CIS-FACTORIAL M61 internal marker reporter; actives raise or lower the signal
# In short: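 Background-control endpoint: HepG2 cells with cis-regulated reporter constructs, 24 h exposure, reporter mRNA detected via fluorescent primer extension and capillary electrophoresis; values from bidirectional fitting with DMSO baseline.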
# [13] = ATG_EGR_CIS: Attagene CIS-FACTORIAL HepG2 Assay for human Early Growth Response 1 (EGR1) (AID 2282938); details: HepG2 Attagene CIS-FACTORIAL EGR reporter mRNA; actives raise or lower the signal
# In short: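 Endpoint derived by bidirectional fitting versus DMSO vehicle. Method: cis-promoter reporter units transfected into HepG2, 24 h dosing, RNA isolation, RT-PCR with 6-FAM primer extension and HpaI digestion, then capillary electrophoresis fluorescence detection.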
# [14] = ATG_M_19_CIS: Attagene CIS-FACTORIAL HepG2 Assay for M19 Transcription Factor (Internal Marker) (AID 2282939); details: HepG2 Attagene CIS-FACTORIAL M19 internal marker reporter; actives raise or lower the signal
# In short: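 HepG2, MRTU transient transfection, 24 h dosing. Total RNA → RT-PCR → 6-FAM primer extension → HpaI digest → CE fluorescence. Bidirectional curve fit, DMSO negative control.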
# [15] = ATG_ERE_CIS: Attagene CIS-FACTORIAL HepG2 Assay for Estrogen Response Element (ERE) (AID 2282940); details: HepG2 ERE cis-reporter, Attagene RNA transcript; actives raise or lower the signal
# In short: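 After a 24 h chemical treatment, RNA from reporter-transfected HepG2 cells is reverse-transcribed, PCR-amplified and fluorescently labelled. Fragments separated by capillary electrophoresis give reporter signal; DMSO serves as negative control.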
# [16] = ATG_Ets_CIS: Attagene CIS-FACTORIAL HepG2 Assay for human Erythroblast Transformation Specific (ETS) (AID 2282941); details: HepG2 ETS cis-reporter transcription, actives raise or lower the signal
# In short: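 After transient cis-reporter transfection, HepG2 cells receive test chemical for 24 h. Reporter mRNA levels, measured by RT-PCR and capillary electrophoresis fluorescence, are analysed bidirectionally relative to the DMSO baseline.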
# [17] = molecular target: Hepatocyte nuclear factor 3-beta (Homo sapiens) (UniProt Q9Y261); assay: ATG_FoxA2_CIS: Attagene CIS-FACTORIAL HepG2 Assay for human Forkhead box A2 (FOXA2) (AID 2282942); details: HepG2 cis-reporter transcription factor activity, 24 h; actives raise or lower the signal
# Chain of Hepatocyte nuclear factor 3-beta (Homo sapiens) (Q9Y261 whole entry, looked up): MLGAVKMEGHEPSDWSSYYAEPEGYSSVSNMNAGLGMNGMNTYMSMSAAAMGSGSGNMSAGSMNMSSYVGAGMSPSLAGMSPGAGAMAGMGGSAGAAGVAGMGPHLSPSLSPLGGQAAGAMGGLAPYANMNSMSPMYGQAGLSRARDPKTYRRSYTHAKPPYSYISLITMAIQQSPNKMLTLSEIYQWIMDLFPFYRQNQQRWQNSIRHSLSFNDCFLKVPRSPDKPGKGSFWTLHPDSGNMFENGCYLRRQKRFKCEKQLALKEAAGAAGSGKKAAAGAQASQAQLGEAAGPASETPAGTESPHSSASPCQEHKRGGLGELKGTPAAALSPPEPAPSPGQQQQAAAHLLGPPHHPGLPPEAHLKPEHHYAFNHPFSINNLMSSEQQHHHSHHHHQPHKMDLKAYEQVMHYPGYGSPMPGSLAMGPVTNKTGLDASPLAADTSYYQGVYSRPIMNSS
# In short: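 Measured: reporter mRNA induction or loss in HepG2 transiently carrying multiple cis-regulated reporter units, 24 h after dosing. Quantified by RT-PCR plus capillary electrophoresis, normalised to DMSO.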
# [18] = ATG_FoxO_CIS: Attagene CIS-FACTORIAL HepG2 Assay for human Forkhead box O (FoxO) (AID 2282943); details: HepG2 Attagene cis-reporter, FoxO element, mRNA; actives raise or lower the signal
# In short: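 HepG2 cells transiently transfected with cis-promoter-driven multiple reporter transcription units; 24 h after chemical dosing, reporter mRNA quantified by RT-PCR, fluorescent primer extension, HpaI digestion and capillary electrophoresis. Bidirectional fitting versus DMSO baseline.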
# [19] = ATG_GATA_CIS: Attagene CIS-FACTORIAL HepG2 Assay for human GATA Binding Protein (AID 2282944); details: HepG2 GATA cis-element reporter, Attagene multiplex mRNA; actives raise or lower the signal
# In short: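 Cells: HepG2, transiently transfected with cis-regulated reporter transcription units. Exposure: 24 h. Detection: RT-PCR plus capillary electrophoresis of FAM-labeled fragments. Analysis: bidirectional, DMSO as baseline.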
smiles,measurement,setting,value
O=C=Nc1cccc2c(N=C=O)cccc12,outcome,[1],inactive
same,outcome,[2],inactive
same,outcome,[3],inactive
same,outcome,[4],inactive
same,AC50,[5],4.73 µM (active)
same,outcome,[6],inactive
same,outcome,[7],inactive
same,outcome,[8],inactive
same,outcome,[9],inactive
same,outcome,[10],inactive
same,outcome,[11],inactive
same,outcome,[12],inactive
same,outcome,[13],inactive
same,outcome,[14],inactive
same,outcome,[15],inactive
same,outcome,[16],inactive
same,outcome,[17],inactive
same,outcome,[18],inactive
same,outcome,[19],inactive
CC(C)(C)C(=O)C1C(=O)c2ccccc2C1=O,AC50,[1],10.4 µM (active)
same,AC50,[2],57.9 µM (active)
same,outcome,[3],inactive
same,outcome,[4],inactive
same,AC50,[5],34.6 µM (active)
same,AC50,[6],30.3 µM (active)
same,outcome,[7],inactive
same,outcome,[8],inactive
same,AC50,[9],31.9 µM (active)
same,outcome,[10],inactive
same,outcome,[12],inactive
same,outcome,[13],inactive
same,outcome,[14],inactive
same,outcome,[15],inactive
same,outcome,[16],inactive
same,outcome,[17],inactive
same,outcome,[18],inactive
same,outcome,[19],inactive
CCOC(=O)CC(=O)C(F)(F)C(F)(F)F,AC50,[1],9.87 µM (active)
same,outcome,[2],inactive
same,outcome,[3],inactive
same,outcome,[5],inactive
same,outcome,[6],inactive
same,outcome,[7],inactive
same,outcome,[8],inactive
same,outcome,[9],inactive
same,outcome,[10],inactive
same,outcome,[11],inactive
same,outcome,[12],inactive
same,outcome,[13],inactive
same,outcome,[14],inactive
same,outcome,[15],inactive
same,outcome,[16],inactive
same,outcome,[18],inactive
same,outcome,[19],inactive
CC(C)CCCC(C)CCO (configuration not stated),outcome,[1],inactive
same,outcome,[2],inactive
same,outcome,[3],inactive
same,outcome,[4],inactive
same,outcome,[6],inactive
same,outcome,[7],inactive
same,outcome,[8],inactive
same,outcome,[9],inactive
same,outcome,[10],inactive
same,outcome,[11],inactive
same,outcome,[12],inactive
same,outcome,[13],inactive
same,outcome,[14],inactive
same,outcome,[15],inactive
same,outcome,[16],inactive
same,outcome,[17],inactive
same,outcome,[18],inactive
same,outcome,[19],inactive
CCN(CC)c1ccc2c(c1)Oc1cc(N(CC)CC)ccc1C21OC(=O)c2ccccc21,outcome,[1],inactive
same,outcome,[2],inactive
same,outcome,[3],inactive
same,outcome,[4],inactive
same,outcome,[6],inactive
same,outcome,[7],inactive
same,outcome,[8],inactive
same,outcome,[9],inactive
same,outcome,[10],inactive
same,outcome,[12],inactive
same,outcome,[13],inactive
same,outcome,[14],inactive
same,outcome,[16],inactive
same,outcome,[17],inactive
same,outcome,[18],inactive
same,outcome,[19],inactive
Cc1ccc2c(c1)OCC(=O)CO2,outcome,[1],inactive
same,outcome,[2],inactive
same,outcome,[3],inactive
same,outcome,[4],inactive
same,outcome,[5],inactive
same,outcome,[6],inactive
same,outcome,[7],inactive
same,outcome,[8],inactive
same,outcome,[9],inactive
same,outcome,[10],inactive
same,outcome,[12],inactive
same,outcome,[13],inactive
same,outcome,[14],inactive
same,outcome,[16],inactive
same,outcome,[17],inactive
same,outcome,[18],inactive
same,outcome,[19],inactive
Brc1ccccn1,outcome,[1],inactive
same,outcome,[2],inactive
same,outcome,[3],inactive
same,outcome,[4],inactive
same,outcome,[5],inactive
same,outcome,[6],inactive
same,outcome,[7],inactive
same,outcome,[8],inactive
same,outcome,[9],inactive
same,outcome,[10],inactive
same,outcome,[11],inactive
same,outcome,[12],inactive
same,outcome,[13],inactive
same,outcome,[14],inactive
same,outcome,[16],inactive
same,outcome,[18],inactive
same,outcome,[19],inactive
